Source: PubChem BioAssay (Broad Institute)
aSyn UTR act: Activators working through SNCA 5'UTR binding (MLPCN). alpha-synuclein 5'UTR reporter, activators screen. activity score, % (tested at 7.5 µM), hits read low. actives 7.1% (n = 300,000). AID 1814; in the data active means activity score below about -60%
Numbers stand for hits; n = inactive. The list is a sample of the results.

SMILES	aSyn UTR act
COc1ccc(NC(=O)c2ccc3ccccc3c2OC)cc1	-215
Cc1ccc(S(=O)(=O)Nc2cccc(C(=O)NCc3cccnc3)c2)cc1F	-73
COc1cccc(/C=C/C(=O)c2c(O)cc(C)oc2=O)c1O	-110.6
Cc1ccc(NC(=O)C2COc3ccccc3O2)nc1 (stereo not drawn)	-106
COc1ccc(Cn2c(SCc3ccccc3C)nc3cc(OC)c(OC)cc3c2=N)cc1	n
CN(C)C(=O)CSc1nnc(C23CC4CC(CC(C4)C2)C3)o1	-160
Clc1ccccc1-c1nnc(-c2ccccc2Cl)o1	-158
CCOC(=O)c1c(C)[nH]c(C(=O)Nc2ccc(C)c(Cl)c2)c1C	-108
COC(=O)NCC(C)OC(=O)Nc1ccc(Cl)cc1 (stereo not drawn)	-94.8
Cn1c(-c2ccc(F)cc2)cnc1NCc1ccccc1F	-66
Nc1cc(Cl)ccc1Oc1ccc2ccccc2c1	-138
Cc1nc2ccc(NC(=O)c3cc(Cl)ccn3)cc2s1	-74.0
O=C(O)c1ccc(N/N=C/C=C/c2ccccc2[N+](=O)[O-])cc1	-127
O=C(OCC(=O)c1c[nH]c2ccccc12)c1ccco1	-102
O=[N+]([O-])c1cccnc1NCCc1c[nH]c2ccccc12	-123
Cc1cc(C(=O)NCCc2ccccc2)ccc1[N+](=O)[O-]	-115.8
CCOc1ccc(C2=Nc3ccc(Br)cc3C(c3ccc(N4CCOCC4)cc3)=NN2)cc1	-66.4
O=C(Nc1nccs1)c1ccc(N2CCOCC2)c([N+](=O)[O-])c1	-80
COc1ccc(OC)c(/C=N/N(C)c2ccccc2)c1	-187
O=C(Nc1nc(-c2ccccn2)cs1)c1ccc(Cl)s1	n
Cc1ccccc1Nc1nc2ccccc2s1	-220
Clc1ccc(-c2nnc(-c3ccco3)o2)cc1	-203.1
C=CCn1c(SCC(C)=O)nc2scc(-c3ccc(C)o3)c2c1=O	-150.0
Cn1c(C(=O)NC2CCCCC2)cc2c(=O)n3ccccc3nc21	-134.4
C/C(=N\OC(=O)c1ccc(F)cc1)c1sc(-c2ccccc2)nc1C	-158
SMILES	aSyn UTR act
COc1ccc(Oc2ccc(C(F)(F)F)cc2N)cc1	-68.2
O=C(Nc1ccc(F)cc1)Nc1nnc(-c2ccco2)s1	-100
CC(C)(C)c1cnnn1-c1ccc(/C=N/Nc2ccc([N+](=O)[O-])cc2)cc1	-95.4
COc1cccc(NC(=O)CC(=O)c2ccc([N+](=O)[O-])cc2)c1	-115
O=C(CNC(=O)c1ccc(F)cc1)c1ccc(Cl)cc1	-168
O=C(CSc1cccs1)Nc1ccc2ccccc2c1	-125.7
COc1ccc(OC)c(-c2cc(C(=O)NCc3ccco3)no2)c1	-69
Oc1ccccc1/C=N/NC1=NCCCCC1	-161
COc1cccc(NC(=O)c2ccc(NC(=O)C(C)(C)C)cc2)c1	-189
Cc1ccc(C(=O)Cn2nnc3ccccc32)cc1	-161
CC(=O)Nc1ccc2nc(C)n(Cc3ccc(Cl)cc3)c(=O)c2c1	-77.8
Cc1cccc(-c2noc(Cc3ccccc3)n2)c1	-169
Cc1ccc(NC(=O)Cc2cccs2)cc1Cl	-116
N/C(=N\OC(=O)c1cccc(Br)c1)c1ccncc1	-138
COc1cccc(C(=O)c2cc3cc(Cl)ccc3[nH]2)c1	-147.1
Clc1ccc(-c2csc(N3CCCCCC3)n2)cc1	-85
Cc1sc(NC(=O)c2ccc(F)cc2)c(CN2CCCCCC2)c1C	-174
CCCn1c(O)c(N=Nc2ccc3ccccc3n2)c2ccccc21	-177
CCCC(=O)NC(c1ccc(Cl)cc1Cl)c1ccc2cccnc2c1O (stereo not drawn)	n
Cc1cccc(OCC(=O)N2CCC(c3ccccc3)C2)c1 (stereo not drawn)	-158
COC(=O)c1cc(CSc2nc3ccccc3[nH]2)oc1C	-173.3
CCN1CCN(c2cc(C)c3cc(NC(=S)N4CCCCC4)ccc3n2)CC1	-85.3
C[n+]1c2n(c3ccccc31)N=C(c1cc(C(C)(C)C)c(O)c(C(C)(C)C)c1)CS2	n
O=C(Nc1nc2ccccc2[nH]1)c1ccc(Cl)c([N+](=O)[O-])c1	-109
C/C(=N\Nc1nc(C(C)(C)C)cs1)c1ccccc1	-159.8
SMILES	aSyn UTR act
OC(COc1ccc2ccccc2c1Cl)CN1CCOCC1 (stereo not drawn)	-150.4
Cc1cc2ncc(-c3ncc(C(F)(F)F)cc3Cl)cn2n1	n
CC(C)c1ccc(CNc2ncccn2)cc1	-128
CNc1nnc(-c2cc3cc(Cl)ccc3oc2=O)s1	-77.2
CCN1/C(=C/C=C/C=C/c2sc3ccccc3[n+]2CC)Sc2ccccc21	n
NS(=O)(=O)c1cccc(NC(=O)/C=C/c2cccs2)c1	-101
CC1CCC(C(C)C)C(OC(=O)Cn2c(-c3ccccc3)[n+](C)c3ccccc32)C1 (stereo not drawn)	n
COc1ccccc1-c1ccc(SCc2ccccc2)nn1	-140
Nc1nc(CSc2ccccn2)nc(Nc2ccccc2)n1	-84.6
Cc1nc(NC(=O)c2ccccc2)sc1C	-86.3
Cn1c(O)c(C=Nc2ccc(Br)cc2)sc1=O	-173
CC(/C=C/c1ccc(N(C)C)cc1)=N\N=C(/N)SC1CC(=O)N(c2ccc(C(=O)O)cc2)C1=O (stereo not drawn)	-67.7
CC1=Nc2cc(C(=O)NCc3ccco3)ccc2Sc2ccc(C)cc21	n
Brc1ccc2nc(CSc3ncn[nH]3)cn2c1	-68
O=[N+]([O-])c1cc(-c2n[nH]c(-c3ccccc3)n2)cc([N+](=O)[O-])c1	-76
CCc1ccc(S(=O)(=O)Nc2cc3c(cc2C)n(C)c(=O)n3C)cc1	-92
O=C(Nc1ccc2nsnc2c1)N1CCCCCC1	-98.0
CCOC(=O)c1sc(NC(=O)c2cccc(S(=O)(=O)N3c4ccccc4CC3C)c2)cc1C (stereo not drawn)	n
O=C(N/N=C/C(Br)=C/c1ccccc1)NC1CCCCC1	-84.7
Cc1ccccc1NC(=O)Nc1ccccn1	-111
CC(C)n1cc(CN2CCCC(C(=O)Nc3cccc(-c4cc5ccccc5[nH]4)c3)C2)cn1 (stereo not drawn)	n
Cc1ccc(-n2c(C)c(C)c3c(NCCO)ncnc32)cc1	-107
O=C(NCCCc1ccccc1)c1ccc(F)cc1	-101
NC(=O)c1ccc(CSc2nc3ccccc3s2)cc1	-101
COc1ccc(-c2csc(Nc3ccc(C)cn3)n2)cc1OC	-120
SMILES	aSyn UTR act
CC(C)(C)C(=O)Nc1sc(-c2ccccc2)cc1C(=O)O	-87.0
CCN(CC)c1ccc(/C=N/N2CCOCC2)c(O)c1	-157
Cc1nc(NC(=O)c2cccnc2)ccc1Br	-83.3
O=C(/C=C/c1ccccc1)Nc1ccc(Cl)cn1	-94.9
COc1cccc(CSc2nc3ccccc3cc2C=O)c1	n
CNc1nnc(-c2cc3ccccc3oc2=O)s1	-78
O/N=C/c1ccc2ccccc2n1	-79
CC(=O)O[C@H]1C(=O)[C@]2(C)[C@H]([C@H](OC(=O)c3ccccc3)[C@]3(O)C[C@H](OC(=O)[C@H](O)[C@@H](NC(=O)c4ccccc4)c4ccccc4)C(C)=C1C3(C)C)[C@]1(OC(C)=O)CO[C@@H]1C[C@@H]2O	n
CC1(C)CC(=O)C=C(NNC(=O)c2ccccc2O)C1	-93
CCCOc1ccc(/C=C/c2c([N+](=O)[O-])c(=O)n(C)c(=O)n2C)cc1	-130
CCC(CC)C(=O)Nc1cccc(C(=O)NCCc2ccccc2)c1	-64.4
CCc1ccc(NC(=O)Nc2cnccn2)cc1	-104.2
BrC(=C\c1ccccc1)/C=N/N1CCN(c2ccccc2)CC1	-65.3
CCCOc1ccc(C(=O)NNC(=S)NC(=O)CC)cc1	n
COc1ccc(/C=C2\CC/C(=C\c3ccc(OC)c(OC)c3)C2=O)cc1OC	-74
COc1c(Cl)cc(Cl)cc1/C=C/C(=O)c1ccc(NC(=O)c2cccs2)cc1	-114.8
